Results filed as inconclusive are left out. Active and inactive are the calls of the source. Unless noted, calls come from the whole dose curve.
Experiments:
[1] = Nuclear factor erythroid 2-related factor 2/antioxidant responsive element (Nrf2/ARE) small molecule agonists: qHTS cell viability counter screen in human keratinocytes (AID 1919968; active = well fitted curve in the direction sought with a large enough effect in the repeat runs; an effect the other way counts as inactive or inconclusive; note: nearly all actives have a fitted effect of over 55% in size)
Outline: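 Stably transfected HaCaT (KeratinoSens), 1,500/well. Test agents in DMSO were applied for 23 h, 37 C/5% CO2. CellTiter-Fluor was incubated 1 h before the fluorescence read.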

[2] = biological target: KiSS-1 receptor (Homo sapiens) (UniProt Q969F8); assay: Human kisspeptin (KISS1R) small molecule agonists, calcium flux assay in KISS1R-HEK293 cells (AID 1920064; active = well fitted curve in the direction sought with a large enough effect in the repeat runs; an effect the other way counts as inactive or inconclusive)
Outline: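 After overnight (18 h) culture at 37 C/5% CO2, human KISS1R-HEK293 cells received calcium dye for 1 h, then test compound; emission at 540 nm (excitation 480 nm) was tracked for 3 min.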

[3] = G protein-coupled receptor (GPCR) small molecule agonists, calcium flux assay: HEK293 wild type cell line counter screen (AID 1920065)
Outline: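 Following 18 h incubation at 37 C/5% CO2, plates got calcium dye for 1 h; compounds, ATP or DMSO were then pinned in and fluorescence followed kinetically (480/540 nm).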

[4] = p53 small molecule agonists, cell-based qHTS assay with human liver microsomes (AID 1963577)
Outline: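 Fluorescence of the beta-lactamase reporter in p53RE-bla cells, detected with LiveBLAzer substrate (2 h, room temperature, dark), served as the read-out after 16 h compound exposure at 37 C with human liver microsomes and NADPH, each 0.5 mg/mL final.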

[5] = p53 small molecule agonists, cell-based qHTS assay with rat liver microsomes (AID 1963578)
Outline: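 Cells carrying a p53 response element–beta-lactamase reporter were plated and rested 5 h, then dosed with compound in DMSO plus rat liver microsomes and NADPH, each at 0.5 mg/mL final. After 16 h at 37 C, LiveBLAzer substrate was added for 2 h.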

[6] = p53 small molecule agonists, cell-based qHTS assay with human liver microsomes: qHTS cell viability counter screen (AID 1963579); note: nearly all actives have a fitted effect of over 45% in size
Outline: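 Cytotoxicity counter screen: p53RE-bla, 4,000 cells/well; 5 h settle, 37 C/5% CO2; cpd + HLM 0.5 mg/mL + NADPH 0.5 mg/mL (final); 16 h, 37 C; CellTiter-Glo, 30 min RT, luminescence.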

[7] = p53 small molecule agonists, cell-based qHTS assay with rat liver microsomes: qHTS cell viability counter screen (AID 1963580); note: nearly all actives have a fitted effect of over 45% in size
Outline: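 Cytotoxicity counter screen: intracellular ATP read by CellTiter-Glo luminescence in the p53 reporter wells. HCT-116 p53RE-bla cells were treated for 16 h at 37 C alongside rat liver microsomes and NADPH, each 0.5 mg/mL final.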

[8] = p53 small molecule agonists, cell-based qHTS assay: qHTS cell viability counter screen (AID 1963581); note: nearly all actives have a fitted effect of over 45% in size
Outline: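 qHTS counter screen: 16 h compound exposure at 37 C of p53RE-bla HCT-116 cells (4,000 per well, seeded 5 h prior), cell viability by ATP luminescence.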

[9] = p53 small molecule agonists, cell-based qHTS assay (AID 1963582; active = well fitted activation curve with a large enough effect in the signal ratio in the repeat runs, not every such curve was filed as active; the % refers to the signal ratio)
Outline: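 Measured: fluorescence from cleaved LiveBLAzer substrate. System: p53RE-bla cells, 16 h compound treatment at 37 C, 2 h substrate step at room temperature.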

[10] = biological target: 5-hydroxytryptamine receptor 2A (Homo sapiens) (UniProt P28223); assay: 5-hydroxytryptamine receptor 2A (HTR2A) small molecule antagonists, cell-based qHTS assay (AID 1963586); note: nearly all actives have a fitted effect of over 45% in size
Outline: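 CHO cells stably expressing human HTR2A were plated for 18 h at 37 C, then loaded with calcium dye for 1 h. Compounds were preincubated 5 min at room temperature before DOI (4 nM solution) was added. Kinetic fluorescence was read for 3 min.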

[11] = biological target: 5-hydroxytryptamine receptor 2A (Homo sapiens) (UniProt P28223); assay: 5-hydroxytryptamine receptor 2A (HTR2A) small molecule agonists, cell-based qHTS assay (AID 1963587); note: nearly all actives have a fitted effect of over 30% in size; note: potency is the fitted concentration of half-maximal effect
Outline: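 Kinetic calcium-flux fluorescence (2 min, 1 sec intervals) after compound addition in agonist mode. HTR2A-CHO cells were cultured 18 h, then dye-loaded 1 h at 37 C.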

[12] = biological target: Muscarinic acetylcholine receptor M1 (Homo sapiens) (UniProt P11229); assay: Cholinergic receptor muscarinic 1 (CHRM1) small molecule antagonists, cell-based qHTS assay (AID 1963588); note: nearly all actives have a fitted effect of over 40% in size
Outline: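 Compounds were tested at 15 concentrations in three independent runs. Dye-loaded CHRM1-CHO cells were exposed 5 min at room temperature before stimulation by acetylcholine added at 50nM. Intracellular calcium was read kinetically on FDSS for 3 min.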

[13] = biological target: Muscarinic acetylcholine receptor M1 (Homo sapiens) (UniProt P11229); assay: Cholinergic receptor muscarinic 1 (CHRM1) small molecule agonists, cell-based qHTS assay (AID 1963589); note: nearly all actives have a fitted effect of over 35% in size
Outline: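 Kinetic fluorescence (1 s intervals) of calcium-sensitive dye in human M1 CHO cells after compound addition; cells pre-incubated 18 h at 37 C/5% CO2 and dye-loaded 1 h.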

[14] = cAMP Responsive Elements (CRE) small molecule agonists, cell-based qHTS assay (AID 1963590)
Outline: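 Test agents in DMSO were incubated 3 h at 37 C/5% CO2 with CRE-bla HEK 293T cells seeded 18 h earlier; LiveBLAzer B/G FRET substrate was added and read after 2 h at room temperature.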

[15] = cAMP Responsive Elements (CRE) small molecule antagonists, cell-based qHTS assay (AID 1963591; active = well fitted inhibition curve with a large enough effect in the signal ratio in the repeat runs, not every such curve was filed as active; the % refers to the signal ratio)
Outline: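 Reporter line CRE-bla HEK 293T in dialyzed-FBS DMEM; cells preincubated 18 h, treated 3 h with compound plus NKH477 (0.25 uM final); LiveBLAzer FRET, 2 h RT.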

[16] = biological target: Beta-2 adrenergic receptor (Homo sapiens) (UniProt P07550); assay: Adrenergic beta2 receptor (ADRB2) small molecule antagonists, cell-based qHTS assay (AID 1963592); note: series mostly up to about 92 µM; nearly all actives have a fitted effect of over 50% in size
Outline: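 Assay format: CHO-ADRB2 cells, 18-20hr seeding at 37C/5% CO2, then compound plus 1nM isoproterenol agonist mix for 0.5hr RT. Homogeneous time-resolved fluorescence cAMP detection after 1hr, expressed as 665/615 nm ratio.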

[17] = biological target: D(2) dopamine receptor (Homo sapiens) (UniProt P14416); assay: Dopamine D2 receptor (DRD2) small molecule agonists, cell-based qHTS assay (AID 1963594); note: nearly all actives have a fitted effect of over 35% in size
Outline: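 cAMP accumulation in DRD2-HEK293 cells measured by HTRF after 1 h detection; compounds added 10 min before NKH477 (200nM […]) forskolin-analogue stimulation, 30 min at room temperature, with Ro20-1724 present at 0.1 mM final.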

[18] = biological target: D(2) dopamine receptor (Homo sapiens) (UniProt P14416); assay: Dopamine D2 receptor (DRD2) small molecule antagonists, cell-based qHTS assay (AID 1963595; active = well fitted inhibition curve with a large enough effect in the signal ratio in the repeat runs, with a control signal flat; the % refers to the signal ratio)
Outline: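 HEK293 cells stably expressing DRD2, preincubated with 0.1 mM Ro20-1724 and compounds 10 min, were stimulated with 200 nM NKH477 plus 12 nM quinpirole for 30 min at room temperature; cAMP measured by HTRF (665/620 nm).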

[19] = biological target: Beta-2 adrenergic receptor (Homo sapiens) (UniProt P07550); assay: Adrenergic beta2 receptor (ADRB2) small molecule agonists, cell-based qHTS assay (AID 1963593);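 note: CHO cells stably overexpressing human ADRB2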
Outline: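 CHO cells stably over-expressing ADRB2 were plated overnight at 37C, then dosed with compounds plus a stimulation mix containing 100uM IBMX and 25uM Ro-20-1724 for 0.5hr at room temperature. cAMP was measured by HTRF competition, 1hr.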
% is set by controls: 0 for no effect and ±100 for the full control effect.

5-hydroxytryptamine receptor 2A (Homo sapiens), sequence (P28223 whole entry, looked up): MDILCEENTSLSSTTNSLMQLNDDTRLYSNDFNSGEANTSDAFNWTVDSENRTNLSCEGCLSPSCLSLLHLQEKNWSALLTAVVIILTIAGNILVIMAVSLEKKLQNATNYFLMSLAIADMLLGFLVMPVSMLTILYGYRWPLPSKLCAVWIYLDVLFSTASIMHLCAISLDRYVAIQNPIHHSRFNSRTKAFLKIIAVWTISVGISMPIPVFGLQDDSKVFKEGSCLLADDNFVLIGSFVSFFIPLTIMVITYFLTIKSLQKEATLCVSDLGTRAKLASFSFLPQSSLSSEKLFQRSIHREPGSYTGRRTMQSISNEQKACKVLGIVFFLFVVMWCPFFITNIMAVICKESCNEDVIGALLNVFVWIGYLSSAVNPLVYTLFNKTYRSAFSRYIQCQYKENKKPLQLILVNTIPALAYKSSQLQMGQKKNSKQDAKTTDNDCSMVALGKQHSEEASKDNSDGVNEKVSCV
Beta-2 adrenergic receptor (Homo sapiens), sequence (P07550 whole entry, looked up): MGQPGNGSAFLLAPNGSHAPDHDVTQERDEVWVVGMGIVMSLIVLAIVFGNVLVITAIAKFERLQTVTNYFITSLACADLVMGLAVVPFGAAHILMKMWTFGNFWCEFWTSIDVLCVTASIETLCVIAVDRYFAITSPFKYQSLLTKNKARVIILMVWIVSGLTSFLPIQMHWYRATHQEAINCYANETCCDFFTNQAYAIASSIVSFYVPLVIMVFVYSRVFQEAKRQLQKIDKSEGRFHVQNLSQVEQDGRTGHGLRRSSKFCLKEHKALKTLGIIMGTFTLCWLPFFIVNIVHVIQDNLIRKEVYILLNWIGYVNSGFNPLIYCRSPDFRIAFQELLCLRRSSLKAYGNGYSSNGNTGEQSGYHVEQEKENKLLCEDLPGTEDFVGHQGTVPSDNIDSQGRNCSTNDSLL
Muscarinic acetylcholine receptor M1 (Homo sapiens), sequence (P11229 whole entry, looked up): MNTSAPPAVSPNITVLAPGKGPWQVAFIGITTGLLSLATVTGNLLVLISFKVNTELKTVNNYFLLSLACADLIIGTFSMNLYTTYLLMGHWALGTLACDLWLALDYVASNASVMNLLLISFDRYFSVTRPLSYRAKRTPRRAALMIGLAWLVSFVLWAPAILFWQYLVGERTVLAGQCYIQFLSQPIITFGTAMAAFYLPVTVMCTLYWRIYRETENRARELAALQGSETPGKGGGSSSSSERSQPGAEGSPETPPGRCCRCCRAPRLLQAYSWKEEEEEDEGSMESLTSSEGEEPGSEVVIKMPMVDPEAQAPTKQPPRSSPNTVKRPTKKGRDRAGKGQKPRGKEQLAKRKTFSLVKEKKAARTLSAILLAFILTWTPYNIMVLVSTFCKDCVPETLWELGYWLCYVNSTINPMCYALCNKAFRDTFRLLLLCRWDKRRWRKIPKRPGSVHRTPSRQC
KiSS-1 receptor (Homo sapiens), sequence (Q969F8 whole entry, looked up): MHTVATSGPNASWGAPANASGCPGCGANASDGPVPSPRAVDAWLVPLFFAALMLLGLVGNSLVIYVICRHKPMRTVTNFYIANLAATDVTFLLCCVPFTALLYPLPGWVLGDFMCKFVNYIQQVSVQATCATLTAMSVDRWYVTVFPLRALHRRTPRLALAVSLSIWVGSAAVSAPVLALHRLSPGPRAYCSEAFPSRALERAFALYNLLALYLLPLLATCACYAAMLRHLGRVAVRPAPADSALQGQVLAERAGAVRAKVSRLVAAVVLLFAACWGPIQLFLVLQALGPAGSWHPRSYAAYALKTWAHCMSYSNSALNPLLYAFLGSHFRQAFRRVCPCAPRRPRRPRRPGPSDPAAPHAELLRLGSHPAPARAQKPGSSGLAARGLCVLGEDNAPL
D(2) dopamine receptor (Homo sapiens), sequence (P14416 whole entry, looked up): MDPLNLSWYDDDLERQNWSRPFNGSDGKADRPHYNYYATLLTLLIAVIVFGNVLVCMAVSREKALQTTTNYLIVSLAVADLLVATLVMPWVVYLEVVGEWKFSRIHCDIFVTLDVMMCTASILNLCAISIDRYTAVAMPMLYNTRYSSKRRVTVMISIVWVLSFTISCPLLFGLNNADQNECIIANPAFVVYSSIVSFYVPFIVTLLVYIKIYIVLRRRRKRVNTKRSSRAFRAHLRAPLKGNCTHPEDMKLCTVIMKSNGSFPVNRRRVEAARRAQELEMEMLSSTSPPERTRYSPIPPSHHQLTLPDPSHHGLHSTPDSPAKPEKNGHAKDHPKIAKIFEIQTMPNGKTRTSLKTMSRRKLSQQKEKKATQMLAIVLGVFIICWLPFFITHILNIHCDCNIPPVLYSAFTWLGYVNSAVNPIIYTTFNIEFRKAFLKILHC

OC1CCCCCCCCCCC1
active: Potency [11] 6.23 µM
inactive: Potency [1] | Potency [2] | Potency [3] | Potency [4] | Potency [5] | Potency [6] | Potency [7] | Potency [8] | Potency [9] | Potency [10] | Potency [12] | Potency [13] | Potency [14] | Potency [15] | Potency [16] | Potency [17] | Potency [18]

NC(=O)c1cccc([N+](=O)[O-])c1
inactive: Potency [1] | Potency [2] | Potency [3] | Potency [4] | Potency [5] | Potency [6] | Potency [7] | Potency [8] | Potency [9] | Potency [10] | Potency [11] | Potency [12] | Potency [14] | Potency [15] | Potency [16] | Potency [17] | Potency [18]

COc1cccc(OC)c1C(=O)N[C@@H]1C(=O)N2[C@@H]1SC(C)(C)[C@@H]2C(=O)O
inactive: Potency [1] | Potency [2] | Potency [3] | Potency [4] | Potency [5] | Potency [6] | Potency [7] | Potency [8] | Potency [9] | Potency [10] | Potency [11] | Potency [12] | Potency [13] | Potency [14] | Potency [15] | Potency [16] | Potency [19] | Potency [17] | Potency [18]

CCCCOC(=O)C(=O)OCCCC
inactive: Potency [1] | Potency [2] | Potency [3] | Potency [4] | Potency [5] | Potency [6] | Potency [7] | Potency [8] | Potency [9] | Potency [10] | Potency [11] | Potency [12] | Potency [13] | Potency [14] | Potency [15] | Potency [16] | Potency [19] | Potency [17] | Potency [18]

CCn1cc(C(=O)O)c(=O)c2cc3c(cc21)OCO3
inactive: Potency [1] | Potency [2] | Potency [3] | Potency [4] | Potency [5] | Potency [6] | Potency [7] | Potency [8] | Potency [9] | Potency [10] | Potency [11] | Potency [12] | Potency [13] | activity change, negative = inhibition [15] -7.86% [at 18.9 µM] | Potency [19] | Potency [17] | Potency [18]

C[Si](C)O[Si](C)(C)O[Si](C)(C)O[Si](C)C
inactive: Potency [1] | Potency [2] | Potency [3] | Potency [4] | Potency [5] | Potency [6] | Potency [7] | Potency [8] | Potency [9] | Potency [10] | Potency [11] | Potency [12] | Potency [13] | Potency [14] | Potency [15] | Potency [16] | Potency [17] | Potency [18]

Reference: PubChem BioAssay (Tox21)
